# Tests used:
# Assay in all cases: DAPPL (digital affinity profiling via proximity ligation, sequencing); 10 mM Tris-HCl pH 7.5, 50 mM NaCl, 1 mM DTT, 4% glycerol, room temperature, 30 min; GST-TFs on glutathione beads, 16-mer random dsDNA library, 0.1% formaldehyde crosslink after washing; high values mean tight binding
# [1] = molecular target: T1, FLI1 (Homo sapiens, UniProt Q01543 1-452); details: protein: recombinant; tags: N-terminal GST; dsDNA, one strand shown
# T1 sequence: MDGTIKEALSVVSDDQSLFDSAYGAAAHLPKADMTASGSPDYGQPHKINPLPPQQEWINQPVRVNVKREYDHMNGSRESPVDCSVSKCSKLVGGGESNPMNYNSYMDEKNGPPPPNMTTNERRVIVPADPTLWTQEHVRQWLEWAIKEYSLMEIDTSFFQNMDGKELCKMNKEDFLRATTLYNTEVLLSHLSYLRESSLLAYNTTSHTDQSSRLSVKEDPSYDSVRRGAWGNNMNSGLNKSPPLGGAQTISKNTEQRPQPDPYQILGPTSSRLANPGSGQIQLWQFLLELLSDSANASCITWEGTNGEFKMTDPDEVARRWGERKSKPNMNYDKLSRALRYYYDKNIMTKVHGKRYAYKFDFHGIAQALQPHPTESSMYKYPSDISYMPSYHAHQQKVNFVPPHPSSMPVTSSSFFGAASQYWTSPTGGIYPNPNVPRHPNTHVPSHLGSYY
# Summary of the method: (§1)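 Pools of DNA-barcoded human transcription factors, expressed in yeast as GST fusions on glutathione beads and combined with a tag-only sample, were incubated with 200 nmole of a 16-mer random double-stranded DNA library. Incubation took 30 min at room temperature in Tris/NaCl/DTT/glycerol buffer and was followed by washing, 0.1% formaldehyde crosslinking, proximity ligation (BsaI/T4 ligase, 1 h, 37 °C), PCR amplification and sequencing on an Illumina NextSeq500. Binding signal is the ratio of a hexamer's read frequency for a factor to its frequency for the tag-only sample.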
# [2] = molecular target: T2, ELK1 (Homo sapiens, UniProt P19419 1-428); details: protein: recombinant; tags: N-terminal GST; dsDNA, one strand shown
# T2 sequence: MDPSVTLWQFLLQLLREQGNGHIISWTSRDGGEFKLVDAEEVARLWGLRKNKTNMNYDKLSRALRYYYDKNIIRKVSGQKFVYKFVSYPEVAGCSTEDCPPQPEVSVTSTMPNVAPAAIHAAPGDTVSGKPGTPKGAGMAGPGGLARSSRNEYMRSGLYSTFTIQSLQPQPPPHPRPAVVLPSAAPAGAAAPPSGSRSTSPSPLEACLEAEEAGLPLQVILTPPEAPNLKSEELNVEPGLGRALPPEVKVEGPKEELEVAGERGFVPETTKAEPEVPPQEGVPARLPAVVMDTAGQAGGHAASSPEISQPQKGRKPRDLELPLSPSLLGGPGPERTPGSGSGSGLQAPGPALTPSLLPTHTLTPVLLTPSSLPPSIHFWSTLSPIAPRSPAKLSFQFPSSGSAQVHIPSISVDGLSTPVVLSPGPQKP
# Summary of the method: as §1
# [3] = molecular target: T3, GABPA (Homo sapiens, UniProt Q06546 1-454); details: protein: recombinant; tags: N-terminal GST; dsDNA, one strand shown
# T3 sequence: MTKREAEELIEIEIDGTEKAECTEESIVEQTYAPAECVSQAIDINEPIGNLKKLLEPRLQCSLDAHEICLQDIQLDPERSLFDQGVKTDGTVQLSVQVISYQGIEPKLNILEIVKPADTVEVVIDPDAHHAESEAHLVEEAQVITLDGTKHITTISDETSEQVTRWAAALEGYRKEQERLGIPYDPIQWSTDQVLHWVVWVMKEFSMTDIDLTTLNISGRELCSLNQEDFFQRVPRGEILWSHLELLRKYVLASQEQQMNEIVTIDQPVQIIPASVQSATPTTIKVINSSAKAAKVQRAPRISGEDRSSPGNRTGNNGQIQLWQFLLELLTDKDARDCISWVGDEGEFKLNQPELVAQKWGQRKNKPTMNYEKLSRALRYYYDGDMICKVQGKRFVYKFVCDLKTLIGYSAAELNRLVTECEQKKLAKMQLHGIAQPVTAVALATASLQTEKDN
# Summary of the method: as §1
# [4] = molecular target: T4, ERG (Homo sapiens, UniProt P11308 1-479); details: protein: recombinant; tags: N-terminal GST; dsDNA, one strand shown
# T4 sequence: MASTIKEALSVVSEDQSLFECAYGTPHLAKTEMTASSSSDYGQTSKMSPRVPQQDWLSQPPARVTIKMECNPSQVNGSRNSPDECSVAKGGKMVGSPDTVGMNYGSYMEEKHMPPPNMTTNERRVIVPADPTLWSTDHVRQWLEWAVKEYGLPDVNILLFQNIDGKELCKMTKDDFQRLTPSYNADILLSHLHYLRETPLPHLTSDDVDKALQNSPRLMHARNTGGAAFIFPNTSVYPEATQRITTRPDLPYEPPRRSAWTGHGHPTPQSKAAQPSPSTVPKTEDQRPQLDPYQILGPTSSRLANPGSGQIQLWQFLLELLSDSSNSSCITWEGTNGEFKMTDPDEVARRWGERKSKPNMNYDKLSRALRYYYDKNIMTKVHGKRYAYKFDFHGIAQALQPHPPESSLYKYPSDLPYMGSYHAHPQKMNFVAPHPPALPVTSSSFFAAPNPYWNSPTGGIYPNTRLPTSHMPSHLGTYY
# Summary of the method: as §1
# [5] = molecular target: ELF1 (Homo sapiens, UniProt P32519 1-619); details: protein: recombinant; tags: N-terminal GST; dsDNA, one strand shown
# Summary of the method: as §1
# [6] = molecular target: T5, EHF (Homo sapiens, UniProt Q9NZC4 1-300); details: protein: recombinant; tags: N-terminal GST; dsDNA, one strand shown
# T5 sequence: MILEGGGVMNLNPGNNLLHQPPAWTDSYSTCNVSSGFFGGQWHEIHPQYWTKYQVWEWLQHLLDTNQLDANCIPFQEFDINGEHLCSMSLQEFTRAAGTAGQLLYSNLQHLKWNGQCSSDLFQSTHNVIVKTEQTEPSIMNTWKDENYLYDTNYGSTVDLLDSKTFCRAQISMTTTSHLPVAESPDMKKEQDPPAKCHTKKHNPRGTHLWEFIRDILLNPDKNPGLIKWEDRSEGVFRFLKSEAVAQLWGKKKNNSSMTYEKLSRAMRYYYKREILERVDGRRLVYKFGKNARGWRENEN
# Summary of the method: as §1
# [7] = molecular target: SPI1 (Homo sapiens, UniProt P17947 1-270); details: protein: recombinant; tags: N-terminal GST; dsDNA, one strand shown
# Summary of the method: as §1
# [8] = molecular target: SPIB (Homo sapiens, UniProt Q01892 1-262); details: protein: recombinant; tags: N-terminal GST; dsDNA, one strand shown
# Summary of the method: as §1
# [9] = molecular target: T6, ELK3 (Homo sapiens, UniProt P41970 1-407); details: protein: recombinant; tags: N-terminal GST; dsDNA, one strand shown
# T6 sequence: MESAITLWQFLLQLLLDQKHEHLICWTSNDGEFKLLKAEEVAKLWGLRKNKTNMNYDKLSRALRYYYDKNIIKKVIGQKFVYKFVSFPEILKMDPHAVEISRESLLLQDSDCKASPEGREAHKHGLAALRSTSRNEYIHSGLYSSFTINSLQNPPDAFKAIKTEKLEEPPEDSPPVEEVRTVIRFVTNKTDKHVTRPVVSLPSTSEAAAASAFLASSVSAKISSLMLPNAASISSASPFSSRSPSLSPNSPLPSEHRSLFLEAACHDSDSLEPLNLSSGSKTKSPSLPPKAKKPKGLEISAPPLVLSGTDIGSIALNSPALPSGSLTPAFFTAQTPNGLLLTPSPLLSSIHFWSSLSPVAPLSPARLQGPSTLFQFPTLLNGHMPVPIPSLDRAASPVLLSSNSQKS
# Summary of the method: as §1
# [10] = molecular target: T7, FEV (Homo sapiens, UniProt Q99581 1-238); details: protein: recombinant; tags: N-terminal GST; dsDNA, one strand shown
# T7 sequence: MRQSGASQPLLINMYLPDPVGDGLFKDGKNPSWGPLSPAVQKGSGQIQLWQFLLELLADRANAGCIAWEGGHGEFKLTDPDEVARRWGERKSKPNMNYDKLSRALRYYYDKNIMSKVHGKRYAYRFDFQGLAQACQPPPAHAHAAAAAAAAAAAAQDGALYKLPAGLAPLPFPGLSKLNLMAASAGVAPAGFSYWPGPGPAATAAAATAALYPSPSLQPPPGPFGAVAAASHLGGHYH
# Summary of the method: as §1
# [11] = molecular target: ETV5 (Homo sapiens, UniProt P41161 1-510); details: protein: recombinant; tags: N-terminal GST; dsDNA, one strand shown
# Summary of the method: as §1
# [12] = molecular target: HSF1 (Homo sapiens, UniProt Q00613 1-529); details: protein: recombinant; tags: N-terminal GST; chain copies: 3; dsDNA, one strand shown
# Summary of the method: as §1
# [13] = molecular target: T8, SPIC (Homo sapiens, UniProt Q8N5J4 1-248); details: protein: recombinant; tags: N-terminal GST; dsDNA, one strand shown
# T8 sequence: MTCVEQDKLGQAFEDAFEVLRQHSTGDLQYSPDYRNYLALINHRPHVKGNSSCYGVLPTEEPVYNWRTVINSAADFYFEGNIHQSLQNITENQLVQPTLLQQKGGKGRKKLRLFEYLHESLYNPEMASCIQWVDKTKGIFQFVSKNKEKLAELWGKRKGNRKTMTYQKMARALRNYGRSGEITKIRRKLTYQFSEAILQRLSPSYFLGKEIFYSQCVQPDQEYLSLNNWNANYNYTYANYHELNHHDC
# Summary of the method: as §1
# [14] = molecular target: ELF4 (Homo sapiens, UniProt Q99607 1-663); details: protein: recombinant; tags: N-terminal GST; dsDNA, one strand shown
# Summary of the method: as §1
# [15] = molecular target: T9, ELK4 (Homo sapiens, UniProt P28324-2 1-405); details: protein: recombinant; tags: N-terminal GST; dsDNA, one strand shown
# T9 sequence: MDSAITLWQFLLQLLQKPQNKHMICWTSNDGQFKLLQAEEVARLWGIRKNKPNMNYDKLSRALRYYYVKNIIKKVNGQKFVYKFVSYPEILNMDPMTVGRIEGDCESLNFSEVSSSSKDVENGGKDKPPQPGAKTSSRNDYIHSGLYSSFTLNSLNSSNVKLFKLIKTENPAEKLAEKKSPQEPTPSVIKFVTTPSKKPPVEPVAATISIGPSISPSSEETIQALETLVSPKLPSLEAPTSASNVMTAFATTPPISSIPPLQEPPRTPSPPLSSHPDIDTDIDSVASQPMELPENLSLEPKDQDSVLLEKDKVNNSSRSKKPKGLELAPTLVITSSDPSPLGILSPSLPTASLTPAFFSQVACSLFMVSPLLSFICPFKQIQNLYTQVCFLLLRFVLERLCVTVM
# Summary of the method: as §1
# [16] = molecular target: T10, ETV2 (Homo sapiens, UniProt O00321 1-342); details: protein: recombinant; tags: N-terminal GST; dsDNA, one strand shown
# T10 sequence: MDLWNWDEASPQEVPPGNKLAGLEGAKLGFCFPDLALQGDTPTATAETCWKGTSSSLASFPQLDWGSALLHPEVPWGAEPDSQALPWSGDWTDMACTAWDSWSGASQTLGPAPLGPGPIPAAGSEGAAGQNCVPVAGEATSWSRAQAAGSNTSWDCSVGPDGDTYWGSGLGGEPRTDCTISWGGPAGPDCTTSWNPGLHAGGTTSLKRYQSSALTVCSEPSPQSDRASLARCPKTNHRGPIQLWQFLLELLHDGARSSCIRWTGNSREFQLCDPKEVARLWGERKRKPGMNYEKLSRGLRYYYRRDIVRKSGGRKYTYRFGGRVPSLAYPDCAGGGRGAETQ
# Summary of the method: as §1
# [17] = molecular target: T11, ELF3 (Homo sapiens, UniProt P78545 1-371); details: protein: recombinant; tags: N-terminal GST; dsDNA, one strand shown
# T11 sequence: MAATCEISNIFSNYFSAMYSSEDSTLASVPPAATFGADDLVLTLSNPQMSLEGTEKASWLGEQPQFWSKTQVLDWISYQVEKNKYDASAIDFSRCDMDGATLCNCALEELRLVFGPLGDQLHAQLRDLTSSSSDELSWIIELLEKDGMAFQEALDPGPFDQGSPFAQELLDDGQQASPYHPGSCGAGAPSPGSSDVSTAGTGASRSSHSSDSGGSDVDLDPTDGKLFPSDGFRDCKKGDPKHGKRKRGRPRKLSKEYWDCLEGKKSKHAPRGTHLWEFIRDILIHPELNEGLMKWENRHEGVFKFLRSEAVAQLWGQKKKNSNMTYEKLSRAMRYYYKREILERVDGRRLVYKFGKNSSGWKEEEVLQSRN
# Summary of the method: as §1
# [18] = molecular target: CRX (Homo sapiens, UniProt O43186 1-299); details: protein: recombinant; tags: N-terminal GST; dsDNA, one strand shown
# Summary of the method: as §1
# [19] = molecular target: ETV1 (Homo sapiens, UniProt P50549 1-477); details: protein: recombinant; tags: N-terminal GST; dsDNA, one strand shown
# Summary of the method: as §1
# Sequence of CRX (O43186 whole entry): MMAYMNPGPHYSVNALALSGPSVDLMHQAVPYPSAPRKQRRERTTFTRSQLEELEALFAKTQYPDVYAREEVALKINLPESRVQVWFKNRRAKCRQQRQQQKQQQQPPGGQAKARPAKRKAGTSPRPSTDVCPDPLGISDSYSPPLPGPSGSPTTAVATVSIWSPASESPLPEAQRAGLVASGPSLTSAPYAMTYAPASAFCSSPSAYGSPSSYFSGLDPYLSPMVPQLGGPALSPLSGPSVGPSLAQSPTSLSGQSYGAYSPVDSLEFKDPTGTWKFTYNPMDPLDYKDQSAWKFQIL
# Sequence of ELF4 (Q99607 whole entry): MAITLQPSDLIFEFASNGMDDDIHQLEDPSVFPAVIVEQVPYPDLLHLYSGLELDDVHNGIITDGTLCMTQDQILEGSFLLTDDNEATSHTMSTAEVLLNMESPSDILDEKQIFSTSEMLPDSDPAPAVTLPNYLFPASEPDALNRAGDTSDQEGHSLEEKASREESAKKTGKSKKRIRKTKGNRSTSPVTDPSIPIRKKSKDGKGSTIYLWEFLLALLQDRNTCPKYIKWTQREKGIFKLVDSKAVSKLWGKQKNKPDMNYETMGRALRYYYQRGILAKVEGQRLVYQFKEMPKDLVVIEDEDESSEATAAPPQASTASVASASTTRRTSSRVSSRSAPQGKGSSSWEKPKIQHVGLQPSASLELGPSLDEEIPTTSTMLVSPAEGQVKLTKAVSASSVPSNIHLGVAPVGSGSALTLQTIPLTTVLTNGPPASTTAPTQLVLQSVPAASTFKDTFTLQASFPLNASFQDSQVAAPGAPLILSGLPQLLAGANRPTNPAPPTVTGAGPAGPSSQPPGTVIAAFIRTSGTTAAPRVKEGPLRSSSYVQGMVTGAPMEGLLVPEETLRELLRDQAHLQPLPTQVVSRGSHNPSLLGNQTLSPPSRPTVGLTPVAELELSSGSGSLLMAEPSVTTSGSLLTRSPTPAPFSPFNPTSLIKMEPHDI
# Sequence of HSF1 (Q00613 whole entry): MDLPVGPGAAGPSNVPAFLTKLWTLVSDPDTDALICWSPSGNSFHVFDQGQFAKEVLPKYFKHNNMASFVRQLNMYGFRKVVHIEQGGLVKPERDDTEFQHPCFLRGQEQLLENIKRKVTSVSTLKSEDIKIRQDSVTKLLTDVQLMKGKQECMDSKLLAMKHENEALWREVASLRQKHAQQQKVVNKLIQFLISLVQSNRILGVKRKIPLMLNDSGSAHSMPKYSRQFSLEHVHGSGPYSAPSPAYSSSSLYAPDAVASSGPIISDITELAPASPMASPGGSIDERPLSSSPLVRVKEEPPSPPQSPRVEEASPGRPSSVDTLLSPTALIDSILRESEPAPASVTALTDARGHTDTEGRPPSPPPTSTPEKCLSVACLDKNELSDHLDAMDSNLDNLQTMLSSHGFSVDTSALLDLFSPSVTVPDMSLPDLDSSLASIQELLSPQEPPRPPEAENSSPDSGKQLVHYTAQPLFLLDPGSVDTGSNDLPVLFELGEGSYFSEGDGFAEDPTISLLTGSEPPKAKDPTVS
# Sequence of ETV5 (P41161 whole entry): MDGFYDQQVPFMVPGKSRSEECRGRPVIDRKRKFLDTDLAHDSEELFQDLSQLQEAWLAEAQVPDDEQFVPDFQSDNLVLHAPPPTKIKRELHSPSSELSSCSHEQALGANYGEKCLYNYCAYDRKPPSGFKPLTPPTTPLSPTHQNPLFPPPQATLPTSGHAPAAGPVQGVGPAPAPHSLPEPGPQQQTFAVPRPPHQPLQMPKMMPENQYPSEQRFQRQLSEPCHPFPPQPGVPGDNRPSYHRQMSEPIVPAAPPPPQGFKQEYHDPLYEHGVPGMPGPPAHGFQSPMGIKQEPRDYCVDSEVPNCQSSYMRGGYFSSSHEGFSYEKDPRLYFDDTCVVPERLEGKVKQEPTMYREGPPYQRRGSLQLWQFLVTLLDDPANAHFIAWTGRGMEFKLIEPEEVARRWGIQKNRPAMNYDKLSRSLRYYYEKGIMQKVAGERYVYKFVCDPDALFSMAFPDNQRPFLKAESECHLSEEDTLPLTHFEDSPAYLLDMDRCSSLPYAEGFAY
# Sequence of ETV1 (P50549 whole entry): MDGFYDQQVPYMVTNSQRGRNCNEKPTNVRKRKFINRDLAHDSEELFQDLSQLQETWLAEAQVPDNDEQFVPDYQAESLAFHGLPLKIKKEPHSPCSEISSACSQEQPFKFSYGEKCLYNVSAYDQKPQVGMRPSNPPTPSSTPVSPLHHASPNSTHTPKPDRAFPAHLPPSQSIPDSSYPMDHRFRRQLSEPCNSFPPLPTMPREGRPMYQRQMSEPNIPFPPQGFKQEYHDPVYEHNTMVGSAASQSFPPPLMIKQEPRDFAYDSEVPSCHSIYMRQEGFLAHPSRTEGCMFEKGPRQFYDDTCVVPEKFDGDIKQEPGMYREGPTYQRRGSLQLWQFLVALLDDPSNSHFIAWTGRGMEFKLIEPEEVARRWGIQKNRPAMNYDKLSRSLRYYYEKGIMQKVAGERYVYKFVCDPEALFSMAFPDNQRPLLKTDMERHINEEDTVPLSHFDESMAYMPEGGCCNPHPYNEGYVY
# Sequence of ELF1 (P32519 whole entry): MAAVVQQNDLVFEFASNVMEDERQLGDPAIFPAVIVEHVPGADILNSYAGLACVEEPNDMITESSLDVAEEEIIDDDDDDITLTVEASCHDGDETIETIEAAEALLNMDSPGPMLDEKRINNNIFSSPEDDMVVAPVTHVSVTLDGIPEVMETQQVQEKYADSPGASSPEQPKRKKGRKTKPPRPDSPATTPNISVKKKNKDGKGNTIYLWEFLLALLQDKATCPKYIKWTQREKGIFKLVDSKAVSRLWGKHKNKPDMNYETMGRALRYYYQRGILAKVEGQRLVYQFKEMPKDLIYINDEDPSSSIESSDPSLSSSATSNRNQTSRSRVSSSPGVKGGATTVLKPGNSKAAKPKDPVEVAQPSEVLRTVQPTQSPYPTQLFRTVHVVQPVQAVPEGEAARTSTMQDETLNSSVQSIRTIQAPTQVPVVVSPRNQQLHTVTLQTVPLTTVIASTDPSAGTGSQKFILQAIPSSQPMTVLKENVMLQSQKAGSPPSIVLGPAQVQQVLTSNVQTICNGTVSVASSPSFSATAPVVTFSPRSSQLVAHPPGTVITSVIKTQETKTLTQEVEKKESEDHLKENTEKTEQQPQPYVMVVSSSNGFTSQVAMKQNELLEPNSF
# Sequence of SPIB (Q01892 whole entry): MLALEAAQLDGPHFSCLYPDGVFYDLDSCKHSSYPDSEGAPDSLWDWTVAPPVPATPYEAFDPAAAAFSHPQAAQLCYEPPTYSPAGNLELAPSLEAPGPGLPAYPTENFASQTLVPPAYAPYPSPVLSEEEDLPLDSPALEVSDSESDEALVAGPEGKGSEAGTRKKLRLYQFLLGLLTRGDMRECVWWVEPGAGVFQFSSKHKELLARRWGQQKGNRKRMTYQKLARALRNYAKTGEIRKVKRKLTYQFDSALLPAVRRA
sequence,measurement,setting,value
CTACGC,binding signal,[1],"1.71 fold enrichment (6-mer frequency, TF over GST control)"
same,binding signal,[2],"1.59 fold enrichment (6-mer frequency, TF over GST control)"
same,binding signal,[3],"1.56 fold enrichment (6-mer frequency, TF over GST control)"
same,binding signal,[4],"1.47 fold enrichment (6-mer frequency, TF over GST control)"
same,binding signal,[5],"1.55 fold enrichment (6-mer frequency, TF over GST control)"
same,binding signal,[6],"1.56 fold enrichment (6-mer frequency, TF over GST control)"
same,binding signal,[7],"1.59 fold enrichment (6-mer frequency, TF over GST control)"
same,binding signal,[8],"1.6 fold enrichment (6-mer frequency, TF over GST control)"
same,binding signal,[9],"1.56 fold enrichment (6-mer frequency, TF over GST control)"
same,binding signal,[10],"1.62 fold enrichment (6-mer frequency, TF over GST control)"
same,binding signal,[11],"1.6 fold enrichment (6-mer frequency, TF over GST control)"
same,binding signal,[12],"1.39 fold enrichment (6-mer frequency, TF over GST control)"
same,binding signal,[13],"1.36 fold enrichment (6-mer frequency, TF over GST control)"
same,binding signal,[14],"1.51 fold enrichment (6-mer frequency, TF over GST control)"
same,binding signal,[15],"1.6 fold enrichment (6-mer frequency, TF over GST control)"
same,binding signal,[16],"1.57 fold enrichment (6-mer frequency, TF over GST control)"
same,binding signal,[17],"1.57 fold enrichment (6-mer frequency, TF over GST control)"
same,binding signal,[18],"1.38 fold enrichment (6-mer frequency, TF over GST control)"
same,binding signal,[19],"1.55 fold enrichment (6-mer frequency, TF over GST control)"
